# Assay results from the supplement of paper PMC6555819.
# Assays:
# Test in all cases: PBM binding z-score (relative to random genomic background probes); higher = stronger binding; sequences stand for … in GC…GCGATTGACAGCGTAGAATGAAGG
# [1] = test system: RARb homodimer (NR concentration 270 nM)
# Procedure, shortened: (§1)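 Antibodies against each partner of ligand-free nuclear receptor dimers (one per run) detected binding on custom Agilent 4×180K protein-binding microarrays after 1 h incubation. The double-stranded probes had 34-nt variable regions carrying direct-repeat seeds, single-nucleotide variants, half-site ablations and random human genomic background sequences. Binding z-scores, from regression-normalized fluorescence, use the random background probes as reference.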
# [2] = test system: RARg:RXRa (NR concentration 270 nM, RXRa partner concentration 90 nM)
# Procedure, shortened: as §1
# [3] = test system: RARg homodimer (NR concentration 270 nM)
# Procedure, shortened: as §1
# [4] = test system: RXRa DBDmut IVT, anti-RXR (DBD mutation: RXRa K156A/R161A, NR concentration 90 nM)
# Procedure, shortened: as §1
# [5] = test system: RXRa homodimer (NR concentration 180 nM)
# Procedure, shortened: as §1
# [6] = test system: THRa:RXRa (NR concentration 90 nM, RXRa partner concentration 90 nM)
# Procedure, shortened: as §1
# [7] = test system: THRa homodimer (NR concentration 90 nM)
# Procedure, shortened: as §1
# [8] = test system: VDR homodimer (NR concentration 270 nM)
# Procedure, shortened: as §1
Sequence,PBM binding z-score [1],PBM binding z-score [2],PBM binding z-score [3],PBM binding z-score [4],PBM binding z-score [5],PBM binding z-score [6],PBM binding z-score [7],PBM binding z-score [8]
GCAGACAGGTGAAACGCTGGTAACTCAGGGTGGC,-0.219,0.167,-0.138,-0.318,0.612,0.209,-0.645,-0.838
TAGCCGAGGTCATTGGGCCAGTATAGTACGCATC,3.98,5.93,5.86,4.42,6.61,4.01,2.77,5.01
CGTAAAAGTTCAAGGTAACGTAACAGAAAGCAGC,3.55,4.73,5.27,4.27,3.81,2.92,1.17,2.67
AATACAGGGTCATCGTAGGCCAGAGCACGCACAG,3.55,5.92,5.24,3.61,6.36,4.52,1.4,3.18
CCTTACGGGTCACTGACAGGTTATAGCATTTGGA,3.39,6.19,4.95,1.95,5.59,2.98,0.283,1.03
GCAGACAGGTGAAACGCAGGTATCTCAGGGTGGC,0.0151,0.137,0.315,-0.484,0.588,0.272,-0.471,-0.528
AGAACGAGGGCAATGGGTTGATAGCACGGGTGGC,1.6,1.47,1.68,1.84,1.09,1.12,0.645,4.19
CCAGACAGGTGAAAGGTAACTTAGTCTGGTACGC,0.975,1.23,0.78,0.208,2.05,0.818,-0.205,-0.23
GCTGCTAGCTCAGGTTGGTCAGCTAACGGGTACG,-0.467,-0.618,-0.751,-0.375,-1.02,-0.615,-0.751,-0.32
TCGAGTAGGTTAGGCGCATTCAGAATGGCGTCGA,-0.314,-0.45,-0.527,-0.0106,-0.118,-0.415,-0.996,-0.809
CTCGAAAGGTCGTGCTCAGGTGAATATACCAAAC,3.06,5.46,4.17,2.45,5.01,4.38,1.6,1.27
GCTGCTAGGTCAGGTTGGTTAGCTAACGGGTACG,2.43,2.43,3.37,0.744,0.769,1.77,0.549,0.682
CAAACTAGGTCACAGAGCTCAAAGTCCGTGCGTA,3.35,4.37,4.81,1.38,3.73,3.25,1.11,0.62
CGAACTAGCTCATTGACAGGACAGTGAATAGTAA,0.184,-0.00563,0.0455,0.00616,-0.33,-0.0508,-0.291,-0.0514
GCTAGTTGGTCAGTCAAAGGTCACACACCGGTCG,5.2,5.9,4.85,0.537,5.93,3.52,1.59,1.47
TCGAGTAGGTTAGTCGAGGCATTCAGCCAACATA,-0.449,-0.298,-0.249,-0.0873,-0.032,0.444,-0.612,-0.393
AATACAGGGTCATCGTAGGCCAGAGTTCGCACAG,3.88,5.67,5.21,3.68,6.43,4.77,1.65,5.37
TCTATTAGTTGAAGGGCAACCTACGAGTCCGTTT,1.2,0.698,0.806,1.51,0.858,0.233,-0.0206,1.42
TCGAGTATGTTAGTCGGGGCATTCAGCCAACATA,-0.183,-0.172,-0.574,0.723,-0.06,0.102,-0.431,0.226

Sequence,PBM binding z-score [1],PBM binding z-score [2],PBM binding z-score [3],PBM binding z-score [4],PBM binding z-score [5],PBM binding z-score [6],PBM binding z-score [7],PBM binding z-score [8]
CGTCCAAGGTCAAGGTCAGGGAAAGAGACTCGAA,5.45,7.09,7.87,3.81,7.17,4.53,3.82,3.37
CGTCCAAGGTCAAAGGTAAGTGAAGAGATGACGG,4.06,6.23,6.89,3.8,7.74,3.91,1.96,2.48
ACTTACGGGTCAAAGAGGTTATAGCACGCGTATA,3.42,5.32,4.72,2.54,6.31,3.45,0.218,3.59
TGAATGAGGTTAGAAGATCAGGGAACGTTGCAAA,0.0495,0.98,0.936,-0.437,1.17,1.13,-0.107,-0.169
AGTCAAAGTTCATCTAGGTAAAGTAAGATATGCT,3.76,5.67,6.09,4.8,5.07,3.07,0.199,5.29
GTACCAAGGTGAATAGGCCGTTGATGAGTAGGCG,0.865,0.98,0.694,-0.306,0.633,1.16,0.224,-0.141
CCTCGGAGGACATCAGGAGGTCAGAGCTGCCAGA,3.17,3.48,3.04,0.267,2.63,2.67,1.05,1.06
TCAGACAGGTGAAGGTTACTCAGGTACGCAGTCG,1.84,1.16,1.17,1.54,1.72,2.58,0.799,0.58
AGAATGAGCTTACCAAAGATCAGGGAAACGCTTG,-0.958,-0.0102,-0.129,-0.777,0.323,-0.369,-0.963,-0.938
TCATATAGGTAAAAGGTGAAGGTCGGTGTGGTAA,2.64,2.21,1.23,1.73,3.05,1.94,1.05,0.941
CCTACTGGGCCACGAAAGGTCATTGACTCAGTGA,4.8,4.9,4.53,0.581,4.92,3.77,0.711,2.15
GATACAGAGTCAAGGCCAGAGTACGCGTATTGAT,0.0594,0.0796,0.345,-0.102,0.116,0.0889,-0.438,-0.0653
ATATGTAGGTTAGCTGGGGTCTTTCAGACTAGGC,0.902,0.713,0.709,0.448,0.914,3.67,0.871,0.329
CTACCAGGGTGAACAAGGTCGTTGATTACTATTC,1.69,1.59,0.976,0.927,1.85,3.28,1.27,2.42
CCTCGGAGGACAAGAGGAGGTCAGAGCTGCCAGA,2.96,2.87,2.83,0.0626,1.58,2.55,0.679,0.697
CGGACTGGGGCATAAGGTTACCATAAGCCAGCCC,1.94,1.83,1.21,-0.836,1.29,2.18,1.39,-0.454
ACTATTGGTTGAGACGAGGGCAACCGATAGGTTG,1.15,0.833,0.715,0.116,0.596,2.69,0.731,1.02
TCTAGTTGGTCAAAGGACACACACTCGAAATGCG,1.99,1.75,2.29,1.09,1.12,1.59,1.14,0.435
CGTCCAAGGTCAATGCTAGGTTAGTGAAAGCATT,2.54,6.12,6.16,3.86,4.75,3.91,2.27,2.58

Sequence,PBM binding z-score [1],PBM binding z-score [2],PBM binding z-score [3],PBM binding z-score [4],PBM binding z-score [5],PBM binding z-score [6],PBM binding z-score [7],PBM binding z-score [8]
CCTCGGAGGACAACAGAAGGTCAGAGCTGCCAGA,3.55,3.3,3.27,0.274,1.54,2.36,0.481,0.506
CGTCCAAGGTCAACGTCAGTGAAAGAGACTCGAA,3.98,6.3,7.13,3.49,6.13,4.04,2.55,1.8
AATACAGGGTCACTAGGCTAGAGTAGGTACGAAT,3.33,4.95,5.26,2.71,5.52,3.35,1.23,2.2
CCTACTGGGCCATCAGGTCCTTGATATCAACGTT,0.0749,-0.0484,0.0919,-0.586,-0.412,0.183,0.322,0.000123
GCTTGTAGATCAAGGTTAAGAATGACTAAGCTAA,0.438,0.397,0.413,0.0922,0.859,1.08,-0.00442,-0.161
AGAACGACGGCAATGAGTTGATAGCACGGGTGGC,-0.961,-0.245,-0.185,-0.402,0.0598,-0.626,-1.12,-0.0582
ATCGAAAGGTCGACGAAGTGAGTATACACCGTTT,2.14,3.86,3.83,0.645,3.75,1.79,-0.48,0.3
CTCGAAAGGTCGTGCTCAGGTGAGTATCCCAAAC,2.88,5.08,3.47,2.02,4.66,4.05,1.22,0.742
GCTTACGGGTCAAAGGATATAGCATGAATAGAAT,2.26,4.62,3.96,1.92,5.17,2.22,-0.222,0.703
CGTCCAAGGTCAGGAGGTCAGTGAAAGCGACGTG,5.53,7.05,7.08,2.75,6.98,4.05,2.68,2.82
TTACCAAGGTGAAAGTTCGTTGATGCACGCCTTG,1.67,2.35,1.2,1.14,2.86,2.41,0.508,2.05
TCTCGCAGGACACGAAGGTCAGAGCTTTCCAGAG,3.18,2.44,2.34,0.886,1.96,2.4,0.377,0.357
TCTATTAGTTGATGAGGGCAACCGAAACAGCGGA,1.27,0.771,0.907,1.31,1.06,1.68,0.938,1.35
GCTGCCAGGTCAACTGATGGTCAGCTAAAGCTCG,3.58,5.49,5.38,1.94,3.81,3.68,2.18,0.679
AGTCAAAGTTCACTAGGTAAAGTAAGATTCAGCT,3.32,4.93,5.48,4.25,4.02,1.75,0.0953,3.61
GCTAGCAGGCCATTTGGGTCAGTCAATGACGGGC,1.42,0.49,1.01,-0.27,0.218,0.812,-0.371,-0.151
CGAACTAGGTCAGAACAGGACAGTGCAGGATGAT,2.14,2.44,3.46,0.591,1.26,3.38,0.224,0.113
GCTAGTTCGTCAGTAAAAGGTCACACACCGGTCG,5,5.12,4.64,2.51,5.36,3.72,1.98,2.88
